MCF10A rereplic: inducers of DNA re-replication in MCF 10A breast cells; MCF 10A DNA re-replication, Hoechst nuclear intensity, 48 h; Potency, µM (titrated, usually from 46.1 µM), most hits filed as activators; actives 2.9% (n = 350,000); AID 624296; also: nearly all actives have a fitted effect of over 50% in size
HT1080-NT tox: kills 2HG-producing HT-1080-NT fibrosarcoma cells. HT-1080-NT fibrosarcoma viability, CellTiter-Glo ATP luminescence, 48 h. actives 1.6% (n = 360,000). Potency, µM (series often up to 46.1 µM), actives largely listed as cytotoxic;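 also: NT is the 2HG producing partner of a matched IDH1 knockdown line; nearly all actives have a fitted effect of over 55% in size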
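HT-1080-NT; 750 cells/well; 5% FBS RPMI; 48 h compound, 37 degrees C; CellTiter-Glo luminescence; curve fitting and curve-class assignment.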
KB-V1 cytotox: KB-V1 MDR subline cytotoxicity. Potency, µM (titrated, usually from 46.1 µM), actives largely listed as cytotoxic. KB-V1 MDR cells viability, CellTiter-Glo, 72 h. actives 3.4% (n = 400,000); also: nearly all actives have a fitted effect of over 60% in size
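Cytotoxicity toward P-gp-expressing KB-V1 cells was determined as loss of CellTiter-Glo luminescence after 72 h at 37 degrees C. Compounds were tested in quantitative HTS format across a concentration range, with curves fitted to normalized data.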
SW480 rerep: inducers of DNA re-replication in SW480 colon cancer cells; SW480 DNA re-replication, Hoechst DNA content imaging, 48 h; Potency, µM (series often up to 46.1 µM), most hits filed as activators; AID 624297; actives 1.8% (n = 340,000); also: nearly all actives have a fitted effect of over 55% in size
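Hoechst fluorescence of nuclei (405 nm excitation, 500-530 nm emission) measured by plate-scanning imager after 48 hr compound exposure at 37 C; re-replication scored as increased number of nuclei with elevated intensity.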
HT1080 IDH1KD tx: kills HT-1080 cells with IDH1 knockdown; HT-1080 IDH1 knockdown viability, ATP luminescence, 48 h; Potency, µM (highest dose often 46.1 µM), actives largely listed as cytotoxic; actives 2% (n = 360,000); AID 686971
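Viability of IDH1-knockdown HT-1080 fibrosarcoma cells was assessed by CellTiter-Glo after 48 h at 37 °C with titrated compound; concentration-effect curves were classified by fit quality and response size.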
KB-3-1 tox: KB-3-1 parental cell cytotoxicity; Potency, µM (doses to about 46.1 µM), most hits filed as cytotoxic; actives 1.4% (n = 400,000); AID 1347075; KB-3-1 viability, CellTiter-Glo ATP luminescence, 72 h; also: nearly all actives have a fitted effect of over 60% in size
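Multi-concentration cytotoxicity screen in KB-3-1 cells grown in DMEM lacking phenol red with 10% FBS. After 72 h at 37 °C with compound, ATP-dependent luminescence was recorded.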
Numbers stand for hits; [ ] = another dose, or the depositor's remark. In the library only some 8% were active in any assay of this set; here they are far more common. Calls follow the shape of the dose curve; as a rule, active = well fitted curve in the direction sought with a large enough effect; inconclusive = small, poorly fitted or top-dose-only effect, or another doubt; inactive = no such curve, though single readings can be large; an effect the other way counts as inactive or inconclusive.

O=C(N/N=C/c1ccccn1)c1ccc([N+](=O)[O-])cc1Cl was read as MCF10A rereplic inactive, HT1080-NT tox inactive, KB-V1 cytotox inactive, SW480 rerep inactive, HT1080 IDH1KD tx inactive and KB-3-1 tox inactive.
Screening Cc1cc(SCC(=O)N(CC(C)C)c2c(N)n(CC(C)C)c(=O)[nH]c2=O)nc2ccccc12 returned MCF10A rereplic inactive, HT1080-NT tox inactive, KB-V1 cytotox inactive, SW480 rerep inactive, HT1080 IDH1KD tx inactive and KB-3-1 tox inactive.
Screening Cc1ccc(OCc2cc(C(=O)N(C)CCc3ccccn3)no2)cc1C returned MCF10A rereplic inconclusive, HT1080-NT tox inactive, KB-V1 cytotox inactive, SW480 rerep inconclusive, HT1080 IDH1KD tx inactive and KB-3-1 tox inactive.
CCCCc1ccc(NC(=S)Nc2ccc(Cl)c(S(=O)(=O)N(C)C)c2)cc1 was read as MCF10A rereplic inconclusive, HT1080-NT tox inconclusive, KB-V1 cytotox 23µM, SW480 rerep inactive, HT1080 IDH1KD tx 21µM and KB-3-1 tox inconclusive.
Screening CCOc1ccc(-n2nc3cc(C)c(N)cc3n2)cc1 returned MCF10A rereplic 18.4µM, HT1080-NT tox inactive, KB-V1 cytotox inactive, SW480 rerep 16.4µM, HT1080 IDH1KD tx inactive and KB-3-1 tox inactive.
`COc1cc(/C=C2\C(=O)N(c3ccccc3)N=C2C)ccc1Oc1ccc([N+](=O)[O-])cc1[N+](=O)[O-]` gave MCF10A rereplic 9.2µM, HT1080-NT tox inactive, KB-V1 cytotox inactive, SW480 rerep inactive, HT1080 IDH1KD tx inconclusive and KB-3-1 tox inactive.
`CC(C)CCSc1nc(N)c(C#N)cc1C#N` gave MCF10A rereplic inactive, HT1080-NT tox inactive, KB-V1 cytotox 20.6µM, SW480 rerep inactive, HT1080 IDH1KD tx inactive and KB-3-1 tox inactive.
`OC(CNCCc1ccc(C(F)(F)F)cc1)COc1ccc2ccccc2c1` (configuration not stated) gave MCF10A rereplic 5.8µM, HT1080-NT tox inactive, KB-V1 cytotox inconclusive, SW480 rerep inconclusive, HT1080 IDH1KD tx inactive and KB-3-1 tox inconclusive.
For CCc1c(N)nc(N)nc1Nc1ccccc1Cl the results were MCF10A rereplic inactive, HT1080-NT tox inconclusive, KB-V1 cytotox inconclusive, SW480 rerep inactive, HT1080 IDH1KD tx inactive and KB-3-1 tox inactive.
For COC(=O)/C=C1\SC(=Nc2ccccc2)NC1=O the results were MCF10A rereplic inactive, HT1080-NT tox inactive, KB-V1 cytotox inactive, SW480 rerep inconclusive, HT1080 IDH1KD tx inactive and KB-3-1 tox inactive.
`O=C1CCC(CCC(=O)N2CCCC(C(=O)c3ccc4c5c(cccc35)CC4)C2)=NN1` (configuration not stated) gave MCF10A rereplic inactive, HT1080-NT tox inactive, KB-V1 cytotox inactive, SW480 rerep inactive, HT1080 IDH1KD tx inactive and KB-3-1 tox inactive.
`CCC(C)(C)NC(=O)C(c1cccn1C)N(Cc1ccccc1)C(=O)Cn1nnc2ccccc21` (configuration not stated) gave MCF10A rereplic inactive, HT1080-NT tox inactive, KB-V1 cytotox 2.6µM, SW480 rerep inactive, HT1080 IDH1KD tx inactive and KB-3-1 tox inactive.
For O=S(=O)(c1ccccc1)c1nc(-c2ccc(F)cc2)oc1NCC1CCCO1 (configuration not stated) the results were MCF10A rereplic inactive, HT1080-NT tox inactive, KB-V1 cytotox 3.7µM, SW480 rerep inactive, HT1080 IDH1KD tx inactive and KB-3-1 tox inactive.
`CC(C)CCn1c(=O)c2ccccc2n2c(CCl)nnc12` gave MCF10A rereplic inconclusive, HT1080-NT tox 18.4µM, KB-V1 cytotox inactive, SW480 rerep inconclusive, HT1080 IDH1KD tx inconclusive and KB-3-1 tox inconclusive.
For O=C(NCCn1cc(SCc2cccc(F)c2)c2ccccc21)c1cccc(C(F)(F)F)c1 the results were KB-V1 cytotox 20.6µM and KB-3-1 tox inactive.
Screening COc1ccccc1OCCNC(=O)c1ccc(C(C)(C)C)cc1 returned MCF10A rereplic inactive, HT1080-NT tox inactive, KB-V1 cytotox inactive, SW480 rerep inactive, HT1080 IDH1KD tx inactive and KB-3-1 tox inactive.
O=C(NC(c1ccc(F)cc1)c1ccc2ccccc2n1)C1CCN(Cc2ccc3ccccc3n2)CC1 (configuration not stated) was read as HT1080-NT tox inconclusive, KB-V1 cytotox inactive, HT1080 IDH1KD tx 23µM and KB-3-1 tox inconclusive.
`Cc1ccc(Cn2nc(C)c(NC(=O)c3cc(C)no3)c2C)cc1` gave MCF10A rereplic inactive, HT1080-NT tox inactive, KB-V1 cytotox inconclusive, SW480 rerep inactive, HT1080 IDH1KD tx inactive and KB-3-1 tox inactive.
`CCn1c(=O)c(C(=O)CN2CC(C)OC(C)C2)c(N)n(Cc2ccccc2)c1=O` (configuration not stated) gave MCF10A rereplic inactive[0.0737 µM], HT1080-NT tox inactive, KB-V1 cytotox inactive, SW480 rerep inactive, HT1080 IDH1KD tx inactive and KB-3-1 tox inactive.
`COc1ccc(CNCC(O)(c2ccc(F)cc2)c2ccc(F)cc2)cc1OC` gave MCF10A rereplic inactive, HT1080-NT tox inconclusive, KB-V1 cytotox inactive, SW480 rerep inactive, HT1080 IDH1KD tx inconclusive and KB-3-1 tox inconclusive.
Cc1ccc(S(=O)(=O)N2CCCCC2C(=O)N2CCN(Cc3ccccc3)CC2)cc1 (configuration not stated) was read as MCF10A rereplic inconclusive, HT1080-NT tox inactive, KB-V1 cytotox 4.61µM, SW480 rerep inactive, HT1080 IDH1KD tx inactive and KB-3-1 tox inconclusive.
For CC(C)n1c(=NC(=O)c2ccco2)c(C#N)cc2c(=O)n3ccccc3cc21 the results were MCF10A rereplic 8.91µM, HT1080-NT tox inactive, KB-V1 cytotox inactive, SW480 rerep 13µM, HT1080 IDH1KD tx inconclusive and KB-3-1 tox inconclusive.
For CCCS(=O)(=O)N1CCCC(C(=O)NC(C)c2ccc3c(c2)OCCO3)C1 (configuration not stated) the results were MCF10A rereplic inactive, HT1080-NT tox inactive, KB-V1 cytotox inactive, SW480 rerep inactive, HT1080 IDH1KD tx inactive and KB-3-1 tox inactive.
For COC(=O)c1cn(NC(=O)C2CCC(C)CC2)c(=O)c2ccccc12 (configuration not stated) the results were MCF10A rereplic inactive, HT1080-NT tox inactive, KB-V1 cytotox inactive, SW480 rerep inactive, HT1080 IDH1KD tx inactive and KB-3-1 tox inactive.
For CCCCOC(=O)/C=C/c1ccc(OC(=O)OC)c(OC(=O)OC)c1 the results were MCF10A rereplic 15µM, HT1080-NT tox inactive, KB-V1 cytotox inactive, SW480 rerep inconclusive, HT1080 IDH1KD tx inconclusive and KB-3-1 tox inconclusive.
Screening Cc1c(NC(=O)/C(C#N)=C/c2ccc(-c3cc(Cl)ccc3Cl)o2)c(=O)n(-c2ccccc2)n1C returned MCF10A rereplic inactive, HT1080-NT tox inactive, KB-V1 cytotox inactive, SW480 rerep 21µM, HT1080 IDH1KD tx inactive and KB-3-1 tox inactive.
Screening Cc1ccc(-n2ncc3c(=O)n(CC(=O)N4CCN(c5ccccc5F)CC4)cnc32)cc1C returned MCF10A rereplic inconclusive, HT1080-NT tox inactive, KB-V1 cytotox inactive, SW480 rerep inactive, HT1080 IDH1KD tx inactive and KB-3-1 tox inactive.
Oc1cccc2ccc(Nc3ccccn3)nc12 was read as MCF10A rereplic 5.8µM, HT1080-NT tox 5.8µM, KB-V1 cytotox inconclusive, SW480 rerep inconclusive, HT1080 IDH1KD tx 5.8µM and KB-3-1 tox 5.8µM.
